Assay [1] is described as follows: ATG_CRE_CIS: Attagene CIS-FACTORIAL HepG2 Assay for human cAMP Responsive Element (CRE) binding protein 3 (AID 2282926). Conditions: HepG2 CRE cis-reporter, Attagene multiplexed mRNA; actives raise or lower the signal. The gist of the method:
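Transfected HepG2 were treated for 24 hours, then RNA was extracted and reporter cDNA amplified with sequence-specific primers. Labelled fragments were separated by capillary electrophoresis, and the CRE signal was fitted bidirectionally with DMSO as baseline.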

In assay [2] the target is CCAAT/enhancer-binding protein beta (Homo sapiens) (UniProt P17676). Put plainly: ATG_C_EBP_CIS: Attagene CIS-FACTORIAL HepG2 Assay for human CCAAT/Enhancer Binding Protein (C/EBP) beta (AID 2282927). The conditions noted are these: HepG2 Attagene cis-factorial transcription factor reporter; actives raise or lower the signal. An outline of the steps:
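HepG2 transiently transfected with multiplexed reporter units under cis-regulatory promoters reporting endogenous C/EBPb activity. After 24 h exposure, reporter mRNA assayed by RT-PCR, fluorescent labelling, HpaI digestion and capillary electrophoresis; bidirectional fitting versus DMSO.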

Assay [3] is described as follows: ATG_CMV_CIS: Attagene CIS-FACTORIAL HepG2 Assay for human CMV (Internal Marker) (AID 2282928).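 Further: endpoint acts as a background internal control marker rather than a target.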 The conditions noted are these: HepG2 CMV promoter reporter, transcription factor profiling; actives raise or lower the signal. An outline of the steps: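 Endogenous transcription factor activity read in HepG2 via transfected cis-promoter reporter units. After 24 h dosing, reporter mRNA measured by RT-PCR/capillary electrophoresis; gain or loss of signal fit relative to DMSO.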

Assay [4] is described as follows: ATG_DR4_LXR_CIS: Attagene CIS-FACTORIAL HepG2 Assay for human Liver X Receptor (LXR), DR4 submotif (AID 2282929). The conditions noted are these: HepG2 Attagene DR4 cis-reporter, mRNA transcription; actives raise or lower the signal. The gist of the method: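 After transient transfection with multiplexed cis-promoter reporter units, HepG2 cells received test chemicals for 24 h. Reporter mRNA induction, detected by fluorescence after RT-PCR and capillary electrophoresis, was scored relative to DMSO.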

In assay [5] the target is Aryl hydrocarbon receptor (Homo sapiens) (UniProt P35869). Put plainly: ATG_Ahr_CIS: Attagene CIS-FACTORIAL HepG2 Assay for human Aryl Hydrocarbon Receptor (Ahr) (AID 2282930). The conditions noted are these: HepG2 AhR cis-factorial reporter transcription; actives raise or lower the signal. The gist of the method: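 HepG2 cells transiently transfected with cis-element-driven multiplexed reporter units; endogenous AhR activity read as reporter mRNA 24 h after dosing, via RT-PCR, 6-FAM labelling, HpaI digestion and capillary electrophoresis. Bidirectional fit relative to DMSO.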

The nature of assay [6]: ATG_AP_1_CIS: Attagene CIS-FACTORIAL HepG2 Assay for human Activator Protein 1 (AP-1) (AID 2282931). The conditions noted are these: HepG2 Attagene cis-factorial AP-1 reporter mRNA; actives raise or lower the signal. An outline of the steps:
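After 24 h incubation with test chemical, RNA from transfected HepG2 cells was reverse-transcribed, amplified, fluorescently labelled and digested before capillary electrophoresis. Reporters were driven by cis-regulatory promoters; activity fitted bidirectionally versus DMSO.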

A short description of assay [7]: ATG_AP_2_CIS: Attagene CIS-FACTORIAL HepG2 Assay for human Activator Protein 2 (AP-2) (AID 2282932). The conditions noted are these: HepG2 AP-2 cis-reporter, Attagene transcription factor profiling; actives raise or lower the signal. The gist of the method:
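HepG2 cells transiently transfected with cis-element reporter units and exposed for 24 h. Reporter mRNA measured by RT-PCR, FAM labelling, HpaI digestion and capillary electrophoresis. Changes in either direction fitted relative to DMSO.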

A short description of assay [8]: ATG_BRE_CIS: Attagene CIS-FACTORIAL HepG2 Assay for human Bone Morphogenetic Protein (BMP) Response Element (BRE) (AID 2282933). The conditions noted are these: HepG2 BMP response element reporter, Attagene transcription factor profiling; actives raise or lower the signal. An outline of the steps: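 Endogenous transcription factor activity at a BMP response element was monitored in transfected HepG2 cells 24 h after dosing. Fluorescent RT-PCR products were resolved by capillary electrophoresis, and activity was fitted in both directions versus DMSO.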

In assay [9] the target is Retinoic acid receptor alpha (Homo sapiens) (UniProt P10276). Nature of the assay: ATG_DR5_RAR_CIS: Attagene CIS-FACTORIAL HepG2 Assay for human Retinoic Acid Receptor Alpha (RARE), DR5 submotif (AID 2282934). Conditions: HepG2 Attagene cis-factorial RARE DR5 reporter, mRNA; actives raise or lower the signal. An outline of the steps:
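HepG2 cells transiently transfected with multiplexed reporter units; DR5 cis-element drives reporter through endogenous transcription factors. After 24 h dosing, reporter mRNA quantified by RT-PCR, fluorescent labeling, HpaI digestion and capillary electrophoresis; bidirectional fitting versus DMSO.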

The target of assay [10] is Transcription factor E2F1 (Homo sapiens) (UniProt Q01094). Put plainly: ATG_E2F_CIS: Attagene CIS-FACTORIAL HepG2 Assay for human E2F Transcription Factor 1 (AID 2282935). Conditions: HepG2 Attagene cis-reporter, E2F reporter RNA transcripts; actives raise or lower the signal. The gist of the method: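 Endogenous E2F1 activity read through cis-promoter reporter units transfected into HepG2. After 24 h compound treatment, reporter mRNA measured by RT-PCR, HpaI digestion and capillary electrophoresis. Bidirectional fit versus DMSO.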

Assay [11] can be described thus: ATG_E_Box_CIS: Attagene CIS-FACTORIAL HepG2 Assay for human Enhancer Box (E-box) (AID 2282936). Conditions: HepG2 E-box cis-reporter transcription, actives raise or lower the signal. The gist of the method:
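HepG2 cells transiently transfected with multiplexed cis-element reporter units, dosed 24 h; reporter mRNA quantified by RT-PCR, 6-FAM labelling, HpaI digestion and capillary electrophoresis. E-box (USF1) signal fitted bidirectionally vs DMSO.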

The nature of assay [12]: ATG_M_61_CIS: Attagene CIS-FACTORIAL HepG2 Assay for M61 Transcription Factor (Internal Marker) (AID 2282937). The conditions noted are these: HepG2 Attagene CIS-FACTORIAL M61 internal marker reporter; actives raise or lower the signal. An outline of the steps: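 Using transiently transfected HepG2 liver cells, reporter transcript levels were assessed 24 h post-dosing by RT-PCR and capillary electrophoresis. Changes in either direction were fitted relative to DMSO controls.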

A short description of assay [13]: ATG_EGR_CIS: Attagene CIS-FACTORIAL HepG2 Assay for human Early Growth Response 1 (EGR1) (AID 2282938). Conditions: HepG2 Attagene CIS-FACTORIAL EGR reporter mRNA; actives raise or lower the signal. The gist of the method: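 Fluorescent capillary-electrophoresis signal of reporter cDNA fragments serves as read-out. HepG2 cells bear transiently transfected cis-promoter reporter units and are exposed 24 h; gain- or loss-of-signal is fitted against DMSO.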

Assay [14] is described as follows: ATG_M_19_CIS: Attagene CIS-FACTORIAL HepG2 Assay for M19 Transcription Factor (Internal Marker) (AID 2282939). The conditions noted are these: HepG2 Attagene CIS-FACTORIAL M19 internal marker reporter; actives raise or lower the signal. An outline of the steps: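 Background-control endpoint from a multiplexed HepG2 reporter panel. Cells carrying cis-regulated reporter constructs are treated 24 h, then reporter transcripts are amplified, fluorescently labelled and sized by capillary electrophoresis. DMSO defines baseline.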

Assay [15] can be described thus: ATG_Ets_CIS: Attagene CIS-FACTORIAL HepG2 Assay for human Erythroblast Transformation Specific (ETS) (AID 2282941). Conditions: HepG2 ETS cis-reporter transcription, actives raise or lower the signal. The gist of the method: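 Steps: transfect HepG2 with multiple reporter units; treat compound 24 h; isolate RNA, DNase-treat, reverse-transcribe; PCR-amplify, label with 6-FAM, digest with HpaI; separate by capillary electrophoresis. Activity fitted both directions versus DMSO.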

Assay [16] concerns the target Hepatocyte nuclear factor 3-beta (Homo sapiens) (UniProt Q9Y261). Nature of the assay: ATG_FoxA2_CIS: Attagene CIS-FACTORIAL HepG2 Assay for human Forkhead box A2 (FOXA2) (AID 2282942). The conditions noted are these: HepG2 cis-reporter transcription factor activity, 24 h; actives raise or lower the signal. The gist of the method:
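Fluorescence signal of reporter cDNA fragments, separated by capillary electrophoresis, reflects endogenous transcription factor activity in transfected HepG2 after 24 h. Both increases and decreases fitted against DMSO.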

A short description of assay [17]: ATG_FoxO_CIS: Attagene CIS-FACTORIAL HepG2 Assay for human Forkhead box O (FoxO) (AID 2282943). The conditions noted are these: HepG2 Attagene cis-reporter, FoxO element, mRNA; actives raise or lower the signal. An outline of the steps:
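HepG2 cells transiently transfected with cis-element-driven reporter units report endogenous FoxO activity. After 24 h chemical exposure, reporter mRNA quantified by RT-PCR, fluorescent labeling, HpaI digestion and capillary electrophoresis; bidirectional fit versus DMSO.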

A short description of assay [18]: ATG_GATA_CIS: Attagene CIS-FACTORIAL HepG2 Assay for human GATA Binding Protein (AID 2282944). Conditions: HepG2 GATA cis-element reporter, Attagene multiplex mRNA; actives raise or lower the signal. The gist of the method: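 Endogenous transcription factor activity was captured through cis-promoter-driven reporters in transfected HepG2 cells. After 24 h exposure, reporter transcripts were quantified by RT-PCR with fluorescent capillary electrophoresis, and responses fitted both directions against DMSO.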

The nature of assay [19]: ATG_GLI_CIS: Attagene CIS-FACTORIAL HepG2 Assay for human Zinc Finger Protein GLI1 (AID 2282945). Conditions: HepG2, Attagene cis-factorial reporter mRNA, GLI element; actives raise or lower the signal. The gist of the method: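 Transiently transfected HepG2 cells report endogenous transcription factor activity via cis-element-driven reporter units. After 24 h compound exposure, reporter mRNA was measured by RT-PCR with capillary electrophoresis; bidirectional fitting against DMSO baseline.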

Calls of active or inactive are those of the source. How the source made its calls: active means hit-call score of the fitted dose curve at least 0.9, where 1 is the maximum; inactive means score below 0.9.

Chain of Retinoic acid receptor alpha (Homo sapiens) (P10276 whole entry, looked up): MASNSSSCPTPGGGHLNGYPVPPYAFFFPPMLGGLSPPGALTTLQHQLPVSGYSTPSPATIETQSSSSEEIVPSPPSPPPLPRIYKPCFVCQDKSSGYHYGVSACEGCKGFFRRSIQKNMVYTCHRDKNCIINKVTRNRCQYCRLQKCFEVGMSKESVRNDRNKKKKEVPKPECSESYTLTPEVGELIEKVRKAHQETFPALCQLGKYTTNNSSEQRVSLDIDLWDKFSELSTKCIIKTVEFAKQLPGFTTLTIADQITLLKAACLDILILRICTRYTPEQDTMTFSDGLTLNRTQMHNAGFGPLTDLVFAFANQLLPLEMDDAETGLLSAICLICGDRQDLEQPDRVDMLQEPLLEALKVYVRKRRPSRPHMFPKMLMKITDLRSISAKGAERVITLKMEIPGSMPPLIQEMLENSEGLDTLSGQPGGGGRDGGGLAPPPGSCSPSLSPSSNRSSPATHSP
Chain of Hepatocyte nuclear factor 3-beta (Homo sapiens) (Q9Y261 whole entry, looked up, the tested form may be a part): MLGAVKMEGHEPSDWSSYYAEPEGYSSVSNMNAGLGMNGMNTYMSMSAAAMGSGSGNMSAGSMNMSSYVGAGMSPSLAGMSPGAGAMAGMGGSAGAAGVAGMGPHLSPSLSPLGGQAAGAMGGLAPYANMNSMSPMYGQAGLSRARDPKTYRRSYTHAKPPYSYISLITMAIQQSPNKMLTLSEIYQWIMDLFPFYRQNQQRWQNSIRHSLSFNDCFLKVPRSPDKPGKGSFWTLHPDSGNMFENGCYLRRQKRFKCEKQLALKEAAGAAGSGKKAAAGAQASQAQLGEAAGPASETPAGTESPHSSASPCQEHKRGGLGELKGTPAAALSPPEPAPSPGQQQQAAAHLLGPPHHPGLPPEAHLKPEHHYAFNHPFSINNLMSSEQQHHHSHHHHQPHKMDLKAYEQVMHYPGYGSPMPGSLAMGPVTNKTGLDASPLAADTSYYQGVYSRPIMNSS
Chain of CCAAT/enhancer-binding protein beta (Homo sapiens) (P17676 whole entry, looked up): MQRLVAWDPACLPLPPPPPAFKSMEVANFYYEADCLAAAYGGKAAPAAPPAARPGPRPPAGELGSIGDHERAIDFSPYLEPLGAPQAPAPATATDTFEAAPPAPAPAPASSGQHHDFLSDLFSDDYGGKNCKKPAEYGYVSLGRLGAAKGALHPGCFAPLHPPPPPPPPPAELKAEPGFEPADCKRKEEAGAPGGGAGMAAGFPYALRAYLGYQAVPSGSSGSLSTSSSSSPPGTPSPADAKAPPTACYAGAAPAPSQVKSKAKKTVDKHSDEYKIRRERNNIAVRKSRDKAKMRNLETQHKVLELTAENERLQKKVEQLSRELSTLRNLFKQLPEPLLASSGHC
Chain of Aryl hydrocarbon receptor (Homo sapiens) (P35869 whole entry, looked up): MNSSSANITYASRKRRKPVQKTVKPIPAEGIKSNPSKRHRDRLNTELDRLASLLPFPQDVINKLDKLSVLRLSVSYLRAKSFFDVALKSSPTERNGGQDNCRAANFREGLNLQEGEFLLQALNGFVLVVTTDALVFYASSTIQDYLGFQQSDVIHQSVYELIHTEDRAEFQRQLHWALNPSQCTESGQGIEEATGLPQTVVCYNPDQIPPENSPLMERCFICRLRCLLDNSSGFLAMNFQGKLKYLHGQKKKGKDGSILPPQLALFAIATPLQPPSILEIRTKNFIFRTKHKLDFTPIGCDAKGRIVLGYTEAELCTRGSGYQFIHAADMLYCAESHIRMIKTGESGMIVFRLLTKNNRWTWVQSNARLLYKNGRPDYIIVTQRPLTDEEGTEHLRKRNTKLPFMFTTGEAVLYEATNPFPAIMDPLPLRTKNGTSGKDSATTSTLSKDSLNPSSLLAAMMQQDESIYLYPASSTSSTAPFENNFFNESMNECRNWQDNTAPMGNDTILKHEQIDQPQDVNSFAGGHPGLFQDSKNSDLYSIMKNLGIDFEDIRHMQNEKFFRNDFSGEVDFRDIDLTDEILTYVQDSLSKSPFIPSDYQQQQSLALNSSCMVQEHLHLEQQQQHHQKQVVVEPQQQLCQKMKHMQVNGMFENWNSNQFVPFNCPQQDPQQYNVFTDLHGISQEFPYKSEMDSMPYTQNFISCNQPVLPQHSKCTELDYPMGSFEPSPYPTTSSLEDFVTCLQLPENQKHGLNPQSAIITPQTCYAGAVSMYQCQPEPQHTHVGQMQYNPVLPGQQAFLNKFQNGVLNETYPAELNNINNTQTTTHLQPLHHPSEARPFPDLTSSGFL
Chain of Transcription factor E2F1 (Homo sapiens) (Q01094 whole entry, looked up): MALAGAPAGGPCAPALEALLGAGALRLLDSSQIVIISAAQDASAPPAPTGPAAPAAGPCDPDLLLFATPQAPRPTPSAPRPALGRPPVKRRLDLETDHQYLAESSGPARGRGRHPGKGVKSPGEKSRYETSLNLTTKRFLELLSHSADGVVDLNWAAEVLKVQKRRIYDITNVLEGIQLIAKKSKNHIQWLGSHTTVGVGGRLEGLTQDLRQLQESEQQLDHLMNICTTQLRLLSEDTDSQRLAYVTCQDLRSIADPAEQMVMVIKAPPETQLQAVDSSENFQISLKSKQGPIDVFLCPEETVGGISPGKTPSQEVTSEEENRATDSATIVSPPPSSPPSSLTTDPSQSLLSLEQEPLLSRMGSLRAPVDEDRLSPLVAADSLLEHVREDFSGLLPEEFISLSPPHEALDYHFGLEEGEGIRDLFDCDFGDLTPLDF

For the compound `Cc1ccc(N)c(S(=O)(=O)O)c1`, the compound was classed as inactive in assay [1], in assay [2], in assay [3], in assay [4], in [5] and in [6]. For the same compound, the compound was called inactive in assay [7], in assay [8], in [9], in assay [10], in [11] and in assay [12]. Also, the compound was classed as inactive in [13], in assay [14], in assay [15], in [16], in [17] and in assay [18]. Besides, in assay [19], the call was inactive.

As usually defined, the AC50 is the concentration at which the activity in the assay is half-maximal. For `CCCCCCCCSCCO`, the concentration at half-maximal activity (AC50) is 100 µM (active) in assay [1], 100 µM (active) in assay [2], 100 µM (active) in assay [3] and 148 µM (active) in assay [4]. Besides, the compound was called inactive in assay [5], in [6], in assay [7], in assay [8], in [9] and in [10]. For the same compound, the result in [11], in assay [12], in [13], in assay [14], in assay [15] and in assay [16] was inactive. Besides, the outcome in [17], in [18] and in assay [19] was inactive.

For `CCN(CCC#N)c1ccc(N=Nc2ccc([N+](=O)[O-])cc2)cc1`, the outcome in assay [1], in assay [2], in assay [3], in assay [4], in [5] and in assay [6] was inactive. The call in assay [7], in assay [8], in [9], in assay [10], in [11] and in [12] was inactive. Moreover, the result in [13], in assay [14], in assay [15], in assay [16], in assay [17] and in assay [18] was inactive. For the same compound, the compound was called inactive in [19].

Take `CCCCCCOC(=O)C(C)C`: the compound was classed as inactive in [1], in [2], in assay [3], in assay [4], in assay [5] and in [6]. Further, the compound was classed as inactive in [7], in assay [8], in assay [9], in assay [10], in assay [11] and in [12]. For the same compound, the outcome in assay [13], in [14], in assay [15], in assay [16], in [17] and in assay [18] was inactive. Moreover, the compound was called inactive in assay [19].

For the origin of these results see PubChem BioAssay (EPA / NIEHS).
